± gives the standard deviation.
Columns and labels:
Test in all cases: peptide microarray binding signal (635 nm), min-max normalized on array (fraction of array maximum); higher = stronger binding
Details in all cases: peptide region: H2B 17-29
[1] = target: T1, HaloTag-ATRX ADD domain (163-292)
T1 chain: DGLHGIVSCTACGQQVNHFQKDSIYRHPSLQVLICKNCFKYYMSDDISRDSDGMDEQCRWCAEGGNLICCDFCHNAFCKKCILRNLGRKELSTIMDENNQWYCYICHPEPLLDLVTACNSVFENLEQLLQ
Procedure: (§1)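 Histone 13-mer peptides were synthesized as cellulose conjugates with a C-terminal 20-atom PEG linker and printed in triplicate on nitrocellulose. The sequence given is the unmodified backbone; PTMs (Kme1/2/3, Kac, Sph/Tph, Rme/Rme2a/Rme2s, Rcit) are listed in the label and the 'peptide modifications' condition. Slides were probed at 4 °C for 1 h with biotin-labelled (HQ)5-HaloTag reader fusions (ATRX-ADD, ING2-PHD) then streptavidin-Alexa647, or with rabbit histone antibodies then anti-rabbit Alexa647. The mean 635 nm signal of the triplicate spots was scaled 0-1 between the lowest and highest values on each array.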

[2] = target: HaloTag-ING2 PHD (mouse Ing2 200-280)
Procedure: as §1

[3] = target: anti-H3K4me3 antibody ab8580
Procedure: as §1

[4] = target: anti-H3K9me3 antibody ab8898
Procedure: as §1

[5] = peptide modifications: H2BK23ac H2BK24ac H2BK27ac H2BK28ac, binder concentration: 1:2,000 dilution
[6] = peptide modifications: H2BK23ac H2BK24ac H2BK27ac H2BK28ac, binder concentration: 1:10,000 dilution
[7] = peptide modifications: H2BK20ac H2BK24ac H2BK27ac, binder concentration: 1:2,000 dilution
[8] = peptide modifications: H2BK20ac H2BK24ac H2BK27ac, binder concentration: 1:10,000 dilution
[9] = peptide modifications: H2BK20ac H2BK23ac H2BK24ac, binder concentration: 1:2,000 dilution
[10] = peptide modifications: H2BK20ac H2BK23ac H2BK24ac, binder concentration: 1:10,000 dilution
[11] = peptide modifications: H2BK20ac H2BK23ac, binder concentration: 1:2,000 dilution
[12] = peptide modifications: H2BK20ac H2BK23ac, binder concentration: 1:10,000 dilution
[13] = peptide modifications: H2BK23ac H2BK24ac H2BK27ac, binder concentration: 1:2,000 dilution
[14] = peptide modifications: H2BK23ac H2BK24ac H2BK27ac, binder concentration: 1:10,000 dilution

B1: H2B 17-29 A V T K A Q Kac Kac D G Kac Kac R (peptide)
chain: AVTKAQKKDGKKR
peptide microarray binding signal ([1]; peptide modifications: H2BK23ac H2BK24ac H2BK27ac H2BK28ac, binder concentration: 50 nM): 0.00486 ± 0.00032
peptide microarray binding signal ([1]; peptide modifications: H2BK23ac H2BK24ac H2BK27ac H2BK28ac, binder concentration: 500 nM): 0.0102 ± 0.00019
peptide microarray binding signal ([2]; peptide modifications: H2BK23ac H2BK24ac H2BK27ac H2BK28ac, binder concentration: 10 nM): 0.00722 ± 0.00059
peptide microarray binding signal ([2]; peptide modifications: H2BK23ac H2BK24ac H2BK27ac H2BK28ac, binder concentration: 100 nM): 0.0164 ± 0.00086
peptide microarray binding signal [3, 5]: 0.00215 ± 0.00011
peptide microarray binding signal [3, 6]: 0.00205 ± 0.00011
peptide microarray binding signal [4, 5]: 0.00101 ± 6.9e-05
peptide microarray binding signal [4, 6]: 0.00138 ± 1.4e-05

B2: H2B 17-29 A V T Kac A Q K Kac D G Kac K R (peptide)
chain: AVTKAQKKDGKKR
peptide microarray binding signal ([1]; peptide modifications: H2BK20ac H2BK24ac H2BK27ac, binder concentration: 50 nM): 0.00335 ± 0.0001
peptide microarray binding signal ([1]; peptide modifications: H2BK20ac H2BK24ac H2BK27ac, binder concentration: 500 nM): 0.00514 ± 0.00021
peptide microarray binding signal ([2]; peptide modifications: H2BK20ac H2BK24ac H2BK27ac, binder concentration: 10 nM): 0.0031 ± 0.00013
peptide microarray binding signal ([2]; peptide modifications: H2BK20ac H2BK24ac H2BK27ac, binder concentration: 100 nM): 0.00255 ± 0.00012
peptide microarray binding signal [3, 7]: 0.00289 ± 0.00021
peptide microarray binding signal [3, 8]: 0.00143 ± 2.4e-05
peptide microarray binding signal [4, 7]: 0.000649 ± 5.6e-05
peptide microarray binding signal [4, 8]: 0.0011 ± 1.1e-05

B3: H2B 17-29 A V T Kac A Q Kac Kac D G K K R (peptide)
chain: AVTKAQKKDGKKR
peptide microarray binding signal ([1]; peptide modifications: H2BK20ac H2BK23ac H2BK24ac, binder concentration: 50 nM): 0.00661 ± 0.00032
peptide microarray binding signal ([1]; peptide modifications: H2BK20ac H2BK23ac H2BK24ac, binder concentration: 500 nM): 0.0168 ± 0.0019
peptide microarray binding signal ([2]; peptide modifications: H2BK20ac H2BK23ac H2BK24ac, binder concentration: 10 nM): 0.0274 ± 0.0038
peptide microarray binding signal ([2]; peptide modifications: H2BK20ac H2BK23ac H2BK24ac, binder concentration: 100 nM): 0.0204 ± 0.0078
peptide microarray binding signal [3, 9]: 0.00636 ± 0.0011
peptide microarray binding signal [3, 10]: 0.0024 ± 0.00011
peptide microarray binding signal [4, 9]: 0.00204 ± 0.00015
peptide microarray binding signal [4, 10]: 0.00208 ± 8.4e-05

B4: H2B 17-29 A V T Kac A Q K Kac D G K K R (peptide)
chain: AVTKAQKKDGKKR
peptide microarray binding signal ([1]; peptide modifications: H2BK20ac H2BK23ac, binder concentration: 50 nM): 0.00342 ± 3.7e-05
peptide microarray binding signal ([1]; peptide modifications: H2BK20ac H2BK23ac, binder concentration: 500 nM): 0.00562 ± 0.00013
peptide microarray binding signal ([2]; peptide modifications: H2BK20ac H2BK23ac, binder concentration: 10 nM): 0.00651 ± 0.00014
peptide microarray binding signal ([2]; peptide modifications: H2BK20ac H2BK23ac, binder concentration: 100 nM): 0.00468 ± 0.0004
peptide microarray binding signal [3, 11]: 0.00213 ± 0.0003
peptide microarray binding signal [3, 12]: 0.000685 ± 1.5e-05
peptide microarray binding signal [4, 11]: 0.000544 ± 1.7e-05
peptide microarray binding signal [4, 12]: 0.000865 ± 9e-06

B5: H2B 17-29 A V T K A Q Kac Kac D G Kac K R (peptide)
chain: AVTKAQKKDGKKR
peptide microarray binding signal ([1]; peptide modifications: H2BK23ac H2BK24ac H2BK27ac, binder concentration: 50 nM): 0.00329 ± 7.2e-05
peptide microarray binding signal ([1]; peptide modifications: H2BK23ac H2BK24ac H2BK27ac, binder concentration: 500 nM): 0.00362 ± 0.00012
peptide microarray binding signal ([2]; peptide modifications: H2BK23ac H2BK24ac H2BK27ac, binder concentration: 10 nM): 0.00406 ± 5.6e-05
peptide microarray binding signal ([2]; peptide modifications: H2BK23ac H2BK24ac H2BK27ac, binder concentration: 100 nM): 0.004039 ± 3.4e-05
peptide microarray binding signal [3, 13]: 0.00068 ± 1.9e-05
peptide microarray binding signal [3, 14]: 0.0012 ± 5.2e-05
peptide microarray binding signal [4, 13]: 0.000453 ± 1.3e-05
peptide microarray binding signal [4, 14]: 0.000519 ± 5.6e-06
